# Hit rate of the full screen: of about 310,000 compounds, about 14,000 (4.5%) showed an effect of 50% or more. The effect is printed as a negative number. Many of the other results were omitted from the sample, so strong results are more common in it than they were.
# Target: human ether-à-go-go-related gene (hERG) potassium channel (human, UniProt Q12809)
# Assay: primary screen, population patch clamp on CHO cells stably expressing hERG; higher = less effect of the substance
# 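Further: peak tail current of the secondary pulse compared with the same well before compound.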
# human ether-à-go-go-related gene (hERG) potassium channel, sequence (Q12809 whole entry, looked up): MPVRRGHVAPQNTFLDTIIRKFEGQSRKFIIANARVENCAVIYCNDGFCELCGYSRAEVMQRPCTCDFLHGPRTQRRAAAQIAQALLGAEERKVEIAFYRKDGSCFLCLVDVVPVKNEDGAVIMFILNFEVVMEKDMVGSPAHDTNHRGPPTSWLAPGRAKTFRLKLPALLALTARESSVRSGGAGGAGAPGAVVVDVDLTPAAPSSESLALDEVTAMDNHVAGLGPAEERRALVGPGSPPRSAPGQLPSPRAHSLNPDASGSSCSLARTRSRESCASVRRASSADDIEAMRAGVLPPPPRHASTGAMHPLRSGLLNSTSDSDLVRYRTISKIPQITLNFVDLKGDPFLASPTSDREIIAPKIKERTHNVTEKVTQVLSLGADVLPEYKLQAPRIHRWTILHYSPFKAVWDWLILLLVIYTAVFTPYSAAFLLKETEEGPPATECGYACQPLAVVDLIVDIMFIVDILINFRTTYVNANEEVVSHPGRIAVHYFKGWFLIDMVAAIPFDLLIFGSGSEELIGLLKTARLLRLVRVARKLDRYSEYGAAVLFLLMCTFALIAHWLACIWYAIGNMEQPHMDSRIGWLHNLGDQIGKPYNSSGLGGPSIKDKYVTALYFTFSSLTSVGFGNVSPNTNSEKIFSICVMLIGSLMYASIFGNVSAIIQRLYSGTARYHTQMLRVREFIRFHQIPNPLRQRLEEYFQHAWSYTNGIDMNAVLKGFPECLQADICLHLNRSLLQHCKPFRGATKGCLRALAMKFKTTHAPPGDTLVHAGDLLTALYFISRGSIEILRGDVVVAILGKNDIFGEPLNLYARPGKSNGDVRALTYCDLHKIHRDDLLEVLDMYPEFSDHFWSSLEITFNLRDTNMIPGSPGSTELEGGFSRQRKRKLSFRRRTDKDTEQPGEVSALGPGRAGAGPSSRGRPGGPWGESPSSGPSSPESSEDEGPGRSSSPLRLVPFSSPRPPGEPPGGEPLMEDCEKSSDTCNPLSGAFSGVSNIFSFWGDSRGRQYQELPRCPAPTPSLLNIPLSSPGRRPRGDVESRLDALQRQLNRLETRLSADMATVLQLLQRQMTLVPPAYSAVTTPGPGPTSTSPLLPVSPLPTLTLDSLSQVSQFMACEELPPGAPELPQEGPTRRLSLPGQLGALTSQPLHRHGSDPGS
row,Compound,"hERG current change (%, negative = inhibition) at 10uM [%]"
1,Cn1c(N2CCN(C(=O)Nc3ccc(C(F)(F)F)cc3)CC2)nc2ccccc21,-41.3
2,CC1CC(C)CN(S(=O)(=O)c2ccc3c(c2)oc(=O)n3CC(=O)NCc2cccnc2)C1 (centres unmarked),-17.2
3,O=C(NC1CCCCC1)NC1C2CC3CC(C2)CC1C3 (centres unmarked),-6.14
4,O=C(CCN1CCN(c2ccccn2)CC1)Nc1ccc(F)cc1,-42.5
5,CCN(CC)CCSc1nc2ccc(OC)cc2[nH]1.Cl,-64.7
6,CCc1nnc(NC(=O)CSc2nnc(CNc3cccc(C)c3)n2-c2ccccc2)s1,3.35
7,CNC(=O)CSc1nnc(-c2ccco2)n1-c1cccc(C)c1,-4.75
8,Cc1nc2ccc(C(=O)O)cc2c2c1CC(C)S2 (centres unmarked),-16
9,Cc1sc(NC(=O)C2=COCCO2)nc1-c1ccc(F)cc1,15.5
10,Cc1cc(C)c2nc(N3CCC(C(=O)NCc4cccnc4)CC3)sc2c1,-79
11,CCOC(=O)CCCNc1ccc([N+](=O)[O-])cc1[N+](=O)[O-],-13.3
12,COc1ccc2[nH]c(=O)c(CN(CCO)S(=O)(=O)c3ccc(C)cc3)cc2c1,-9.52
13,CCCOc1ccc(-c2c(C(=O)N/N=C/c3ccccc3OCC)nnn2-c2nonc2N)cc1,22.7
14,CCOC(=O)C1CCCNC1=O (centres unmarked),14.8
15,Cc1cc2ccccc2n1CCNC(=O)c1cccs1,-0.757
16,O=C(COc1ccc2ccccc2c1)N1CCN(C(=O)c2cccnc2)CC1,-25
17,CCOc1cc(/C=N/NC(=O)CN2CCCCC2)ccc1OCc1ccc(Cl)cc1,7.37
18,CCOc1ccc(C(CC(=O)O)NC(=O)c2ccco2)cc1 (centres unmarked),11
19,C=CCNC(=O)Nc1cc(Cl)ccc1OC,7.65
20,CC(NC=O)c1nc2ccccc2n1CCc1ccccc1 (centres unmarked),5.34
21,CC(=O)c1cccc(NC(=O)CCOc2ccccc2)c1,6.88

row,Compound,"hERG current change (%, negative = inhibition) at 10uM [%]"
1,Cc1cc(Nc2ccccc2)c2c([N+](=O)[O-])cc(C)c(C)c2n1,-9.29
2,Cc1ccc(S(=O)(=O)Nc2cc(C(=O)N3CCC4(CC3)OCCO4)ccc2N2CCCCC2)cc1,-51.3
3,Cc1ccccc1-n1nc2c(c1NC(=O)c1ccc3c(c1)OCO3)CS(=O)(=O)C2,-17.6
4,O=C(CNc1cccc(C(F)(F)F)c1)Nc1cccc(S(=O)(=O)N2CCCC2)c1,-6.44
5,Cc1cc(C)c(C)c(OCCOCCN2CCN(C)CC2)c1,-1.93
6,O=C(CNC(=O)c1ccc(Br)cc1)OCC(=O)c1ccccc1,10.2
7,CCc1nc(SCC(=O)Nc2nnc(CC)s2)c2c(C)c(C)sc2n1,8.99
8,C/C(=N/NC(=O)CN1CCN(Cc2ccccc2Cl)CC1)c1ccncc1,-65.4
9,CCCCN(CC)CCNC(=O)C1CCN(S(=O)(=O)c2cccc3nsnc23)CC1,-11
10,O=C(CSc1nnc2c(Cl)cc(C(F)(F)F)cn12)N(Cc1ccccc1)Cc1ccccc1,-28.6
11,COc1ccc(C2C(C#N)=C(N)Oc3n[nH]c(C)c32)cc1CN1CCN(c2ccc(F)cc2)CC1 (centres unmarked),-65.6
12,O=C1c2cccc3cccc(c23)C(=O)N1CCCN1CCN(c2ccc(F)cc2)CC1,-69.2
13,Cl.O=C(COc1ccc(Cl)cc1)N(c1ccc(Cl)cc1)C1CN2CCC1CC2 (centres unmarked),-65.1
14,CC1=C(C(=O)Nc2ccccc2)C(c2ccc3c(c2)OCO3)C2=C(CCCC2=O)N1 (centres unmarked),-14.2
15,CC(=O)Nc1cc2nc(C)n(Cc3ccccc3[N+](=O)[O-])c2nc1C,17.4
16,O=[N+]([O-])c1cccc(-c2c[n+]3c(n2-c2ccccc2)SCC3)c1.[Br-],-42.3
17,Cc1cc(Cl)ccc1OCC(=O)NNC(=O)C1CSC2(C)CCC(=O)N12 (centres unmarked),-18.5
18,CC(=O)c1cccc(OCC(O)CNCCOc2ccc(C)cc2)c1 (centres unmarked),-36.5
19,COCCOC1CCN(C(=O)c2cc(COc3ccc(-n4cncn4)cc3)on2)CC1,-22.8
20,O=C(NNC(=S)NC(=O)c1ccccc1[N+](=O)[O-])c1ccc(Cl)cc1Cl,-58.2
21,Cc1cc(C)cc(NC(=O)CCN2CCCC2)c1,-15.8

row,Compound,"hERG current change (%, negative = inhibition) at 10uM [%]"
1,Cc1csc(SC(C)C(=O)Nc2ccc3c(c2)OCCO3)n1 (centres unmarked),6.25
2,Cc1c(OC(C)C(=O)NC2CC(C)(C)NC(C)(C)C2)ccc2c3c(c(=O)oc12)CCC3 (centres unmarked),12.5
3,CC(=O)NC(CC(=O)OCC(=O)c1c(N)n(CC(C)C)c(=O)n(C)c1=O)c1ccccc1 (centres unmarked),-3.32
4,COC(=O)C1(C)NC(c2ccco2)C2C(=O)N(c3ccc(C)cc3)C(=O)C21 (centres unmarked),-22.5
5,CS(=O)(=O)Nc1cccc(C2=NN(C(=O)c3ccco3)C(c3ccco3)C2)c1 (centres unmarked),-2.88
6,N#C/C(=C/Nc1ccccc1)c1ccsc1,7.85
7,CCc1ccc[n+](-c2[nH]c(=O)sc2/C=N/N=C(\N)[O-])c1,-10
8,CCOc1ccccc1C(=O)NCC(=O)N(C)Cc1cccnc1,-3.07
9,CCOC(=O)c1ccccc1NC(=O)C1CCN(c2ncnc3sc(C)c(C)c23)CC1,-11.4
10,CCCS(=O)(=O)N1CCCC(C(=O)NCCCN(C)c2ccccc2)C1 (centres unmarked),5.82
11,N#C/C(=C(/O)CN1C(=O)c2ccccc2C1=O)c1nc2ccccc2[nH]1,11.6
12,CCOC(=O)N1CCN(C(=O)C(C)N(c2ccccc2)S(C)(=O)=O)CC1 (centres unmarked),25.1
13,Cc1cc(-n2c(C)cc(C(=O)CSc3nnnn3-c3ccc(Cl)cc3)c2C)no1,-3.04
14,CS(=O)(=O)N1CCc2ccc(NC(=O)C3CCCO3)cc2C1 (centres unmarked),18.8
15,CCCCCOC(=O)c1ccccc1C(=O)O,16.1
16,Nc1nc(COC(=O)C2CC(=O)N(CCc3ccccc3)C2)nc(Nc2ccccc2)n1 (centres unmarked),-52.2
17,O=C(c1cc(COc2ccc(F)cc2Cl)on1)N(CCO)Cc1cccs1,-31.6
18,O=C(N/N=C/c1cccc([N+](=O)[O-])c1)c1ccc2c(c1)OCCO2,7.63
19,O=C(c1ccccc1)N1CCN=C1SCc1ccc([N+](=O)[O-])cc1,-56.4
20,[S-]C(=Nc1ccc(Cl)cc1)N[n+]1ccccc1,1.12
